Bioassay records from PubChem BioAssay.
An excerpt weighted towards active compounds, which were near 3.9% of everything screened.
Anthrax LF inh2 = inhibitors of Bacillus anthracis lethal factor protease; 0.12% of 360,000 active; P15917; multiplex microsphere protease cleavage assay, LF; inhibition, % at 10 µM; further: plate controls were buffer without enzyme for full effect and enzyme alone for no effect
Target sequence (P15917 whole entry, looked up): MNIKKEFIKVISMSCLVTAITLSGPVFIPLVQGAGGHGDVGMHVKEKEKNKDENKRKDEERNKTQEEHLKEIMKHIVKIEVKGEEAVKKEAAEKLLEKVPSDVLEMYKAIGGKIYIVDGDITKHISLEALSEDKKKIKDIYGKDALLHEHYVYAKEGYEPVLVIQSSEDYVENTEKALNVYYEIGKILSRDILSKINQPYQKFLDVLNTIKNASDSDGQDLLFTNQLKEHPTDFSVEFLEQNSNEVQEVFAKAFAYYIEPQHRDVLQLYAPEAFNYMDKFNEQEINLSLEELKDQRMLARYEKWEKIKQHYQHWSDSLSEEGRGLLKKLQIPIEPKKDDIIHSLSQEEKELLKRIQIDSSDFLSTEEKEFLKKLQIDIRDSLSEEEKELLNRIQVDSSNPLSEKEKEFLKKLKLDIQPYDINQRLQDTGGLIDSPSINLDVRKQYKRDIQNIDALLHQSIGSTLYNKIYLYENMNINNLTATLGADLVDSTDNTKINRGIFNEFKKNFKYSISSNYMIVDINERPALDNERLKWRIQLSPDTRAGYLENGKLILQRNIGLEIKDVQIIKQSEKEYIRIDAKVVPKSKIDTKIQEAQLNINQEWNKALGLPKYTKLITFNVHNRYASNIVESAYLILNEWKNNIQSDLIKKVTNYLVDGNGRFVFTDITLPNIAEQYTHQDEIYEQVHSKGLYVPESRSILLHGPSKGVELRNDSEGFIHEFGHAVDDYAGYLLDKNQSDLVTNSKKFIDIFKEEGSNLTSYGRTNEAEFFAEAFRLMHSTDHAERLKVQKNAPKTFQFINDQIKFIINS
BoNT A protease = BoNT A light chain protease inhibition; AID 588499; multiplex microsphere protease substrate cleavage, flow cytometry; inhibition, % at 10 µM; 0.17% of 360,000 active; further: plate controls were buffer without enzyme for full effect and enzyme alone for no effect
BoNT-F LC inh = BoNT F light chain protease inhibition; inhibition, % at 10 µM; 0.22% of 360,000 active; Multiplex microsphere protease cleavage assay, flow cytometry; in the data active means inhibition above about 35%, passing the limit was not always enough; inconclusive means no clear call, values can overlap the other calls; further: plate controls were buffer without enzyme for full effect and enzyme alone for no effect
VHR inh abs = blocks human VHR1 dual specificity phosphatase; AID 1654; 0.52% of 290,000 active; inhibition, % at 13.3 µM; P51452; recombinant VHR phosphatase, pNPP absorbance; in the data active means inhibition above about 50%
SARS 3CLpro inh = SARS-CoV 3CLpro protease inhibition; 0.14% of 290,000 active; P0C6X7; inhibition, % at 6 µM; recombinant SARS-CoV 3CLpro, quenched FRET peptide cleavage; in the data active means inhibition above about 12%
Autofluor counter = compound fluorescence in toxin protease inhibitor counterscreen | compound autofluorescence counterscreen, microsphere flow cytometry; active compounds read high | fluorescence intensity (no concentration beside the values) | 3.1% of 360,000 active | AID 624483; in the data active means fluorescence intensity above about 16000; inconclusive means no clear call, values can overlap the other calls
Numbers without * were called inactive. Unless noted, no stated cut-off is given here; in the data, active means inhibition above about 30%; inconclusive means no clear call, values can overlap the other calls; inactive means below that.

How did COCCN1C(=O)/C(=C/c2ccc(N3CCCC3)cc2)SC1=S do in these assays?
Anthrax LF inh2: 9; BoNT A protease: 15; BoNT-F LC inh: 4; VHR inh abs: 6; SARS 3CLpro inh: 0; Autofluor counter: 18513*

Results for Cc1cc(C)c(C#N)c(OCC(=O)c2ccc(Br)cc2)n1 ?
Anthrax LF inh2: 1; BoNT A protease: inconclusive; BoNT-F LC inh: 0; VHR inh abs: 7; SARS 3CLpro inh: -1; Autofluor counter: 23283*

Results for Cc1nn(C(=O)c2cccnc2)c(C)c1C ?
Anthrax LF inh2: -2; BoNT A protease: 0; BoNT-F LC inh: 0; VHR inh abs: 33; SARS 3CLpro inh: 0; Autofluor counter: 20525*

How did CCN(CC)CCN1C(=O)C(=O)/C(=C(/O)c2ccc(S(=O)(=O)N3CCOCC3)cc2)C1c1ccc(C(C)C)cc1 (stereo not given) do in these assays?
Anthrax LF inh2: -7; BoNT A protease: -2; BoNT-F LC inh: -7; VHR inh abs: 8; SARS 3CLpro inh: -10; Autofluor counter: 3853

How did O=C(CSc1nnc(Cc2ccccc2)o1)NCc1ccco1 do in these assays?
Anthrax LF inh2: -9; BoNT A protease: 1; BoNT-F LC inh: 1; VHR inh abs: 16; SARS 3CLpro inh: 7; Autofluor counter: 21761*

What do the screens show for `O=C(Nc1ncccc1O)c1ccc(S(=O)(=O)Nc2ccccc2)cc1`?
Anthrax LF inh2: 4; BoNT A protease: 3; BoNT-F LC inh: 12; Autofluor counter: 5746

What do the screens show for `COCCn1c(C)cc2c(c1=O)C(c1ccccc1F)C(C#N)=C(N)O2` (stereo not given)?
Anthrax LF inh2: 0; BoNT A protease: 1; BoNT-F LC inh: 0; VHR inh abs: 19; SARS 3CLpro inh: 3; Autofluor counter: 20039*

How did O=C(NCC1(c2ccccc2)CCOCC1)c1cccs1 do in these assays?
Anthrax LF inh2: -6; BoNT A protease: 0; BoNT-F LC inh: 5; VHR inh abs: 8; SARS 3CLpro inh: -2; Autofluor counter: 3393

How did Cc1ccccc1NC(=O)CC1S/C(=N/c2nccs2)N(C)C1=O (stereo not given) do in these assays?
Anthrax LF inh2: 2; BoNT A protease: 1; BoNT-F LC inh: -11; VHR inh abs: 7; SARS 3CLpro inh: 2; Autofluor counter: 4594

Results for Cc1ccc(C(=O)Nc2sc3c(c2C(=O)NCc2ccco2)CCCC3)cc1 ?
Anthrax LF inh2: -7; BoNT A protease: -1; BoNT-F LC inh: -34; VHR inh abs: -17; SARS 3CLpro inh: 6; Autofluor counter: 4637

How did CCOc1cc(C2C(C(=O)N3CCCCC3)=C(C)NC3=C2C(=O)CC(C)(C)C3)ccc1O (stereo not given) do in these assays?
Anthrax LF inh2: -3; BoNT A protease: -1; BoNT-F LC inh: -4; VHR inh abs: 9; SARS 3CLpro inh: 2; Autofluor counter: 23188*

How did COc1cc(C(=O)OCC(=O)NCCC2=CCCCC2)cc(OC)c1OC do in these assays?
Anthrax LF inh2: -1; BoNT A protease: -2; BoNT-F LC inh: -8; Autofluor counter: 5857

What do the screens show for `C[C@@H](c1ccccc1)N1C[C@@H](COCc2ccccc2)Oc2cc(N3CC[C@@H](N(C)C)C3)ccc2S1(=O)=O`?
Anthrax LF inh2: -14; BoNT A protease: -1; BoNT-F LC inh: -16; Autofluor counter: 6174

Results for Cc1ccc2c(c1)c(/C=C/c1cc[n+](C)cc1)c(C)n2C ?
Anthrax LF inh2: -4; BoNT A protease: -24; BoNT-F LC inh: -19; VHR inh abs: -1; SARS 3CLpro inh: -26; Autofluor counter: 20045*

How did Cc1cc(C(C)(C)C)cc(S(=O)(=O)Nc2cccc(C(=O)O)c2)c1C do in these assays?
Anthrax LF inh2: -10; BoNT A protease: 4; BoNT-F LC inh: 5; VHR inh abs: -33; SARS 3CLpro inh: 9; Autofluor counter: 20337*

How did CN1CCN(C2CCCCCC2)CC1 do in these assays?
Anthrax LF inh2: 0; BoNT A protease: -1; BoNT-F LC inh: 0; VHR inh abs: 9; SARS 3CLpro inh: -5; Autofluor counter: 23426*

What do the screens show for `COc1ccc(C(=O)NCCOc2ccccc2Cl)c(OC)c1OC`?
Anthrax LF inh2: -16; BoNT A protease: -1; BoNT-F LC inh: -8; VHR inh abs: 0; SARS 3CLpro inh: -3; Autofluor counter: 3828

Results for O=C1c2ccc([N+](=O)[O-])cc2C(=O)N1Cc1cccnc1 ?
Anthrax LF inh2: 10; BoNT A protease: 0; BoNT-F LC inh: -8; VHR inh abs: 52*; SARS 3CLpro inh: 2; Autofluor counter: 3521

How did CC(=O)N1CCN(c2nc3ccc([N+](=O)[O-])cc3s2)CC1 do in these assays?
Anthrax LF inh2: 0; BoNT A protease: 1; BoNT-F LC inh: -2; VHR inh abs: 23; SARS 3CLpro inh: -16; Autofluor counter: 4336

Results for COc1ccccc1NC(=O)CN1CCN(C2c3ccccc3-c3ccccc32)CC1 ?
Anthrax LF inh2: -3; BoNT A protease: 0; BoNT-F LC inh: 4; VHR inh abs: 51*; SARS 3CLpro inh: 6; Autofluor counter: 2197

How did COC(=O)[C@]12CCCCC=C1N(Cc1ccc(Cl)cc1Cl)C(=O)[C@H](CC(=O)NCCc1ccccc1OC)C2 do in these assays?
Anthrax LF inh2: -7; BoNT A protease: 0; BoNT-F LC inh: 6; Autofluor counter: 6255

Results for O=C(O)c1ccc2c(c1)C(=O)N(C(Cc1ccc(O)cc1)C(=O)O)C2=O (stereo not given) ?
Anthrax LF inh2: -2; BoNT A protease: 3; BoNT-F LC inh: 2; VHR inh abs: 34; SARS 3CLpro inh: -3; Autofluor counter: 21507*

What do the screens show for `C=CCNC(=S)NNC(=O)c1ccc(OC(C)C)cc1`?
Anthrax LF inh2: -9; BoNT A protease: -1; BoNT-F LC inh: -12; VHR inh abs: -18; SARS 3CLpro inh: 5; Autofluor counter: 9572

How did COC(=O)CSc1nnc(CNC(=O)c2ccc(S(=O)(=O)N(C)C)cc2)n1C do in these assays?
Anthrax LF inh2: 1; BoNT A protease: -1; BoNT-F LC inh: 0; VHR inh abs: 16; SARS 3CLpro inh: 4; Autofluor counter: 2221

Results for Cc1cc(C)nc(OC(=O)c2c(Cl)cc(Cl)cc2Cl)n1 ?
Anthrax LF inh2: -8; BoNT A protease: -1; BoNT-F LC inh: 0; VHR inh abs: 21; SARS 3CLpro inh: 2; Autofluor counter: 4319

How did Cc1ccc(Cn2c(CN3CCOCC3)nc3c2c(=O)[nH]c(=O)n3C)cc1 do in these assays?
Anthrax LF inh2: -2; BoNT A protease: 4; BoNT-F LC inh: 2; VHR inh abs: 13; SARS 3CLpro inh: 4; Autofluor counter: 22053*

How did CC1CCN(S(=O)(=O)c2ccc(S(=O)(=O)NCC3COCCO3)cc2)CC1 (stereo not given) do in these assays?
Anthrax LF inh2: 1; BoNT A protease: -2; BoNT-F LC inh: -1; VHR inh abs: 8; SARS 3CLpro inh: 2; Autofluor counter: 23033*

What do the screens show for `Cn1c(=O)c(=O)n(C)c2cc(S(=O)(=O)N3CCCCC3)ccc21`?
Anthrax LF inh2: -1; BoNT A protease: 0; BoNT-F LC inh: -1; VHR inh abs: 16; SARS 3CLpro inh: 5; Autofluor counter: 23051*

Results for CCN(CC)C(=O)C1=C(C)N(Cc2ccc(F)cc2)C(=O)C(CC(=O)NCCCN(C)C)C1 (stereo not given) ?
Anthrax LF inh2: -5; BoNT A protease: 0; BoNT-F LC inh: -3; Autofluor counter: 3326

How did CN1CCN(CC(=O)N2N=C(c3cccs3)CC2c2ccco2)CC1 (stereo not given) do in these assays?
Anthrax LF inh2: -2; BoNT A protease: -1; BoNT-F LC inh: -11; VHR inh abs: -2; SARS 3CLpro inh: -2; Autofluor counter: 2734
